# Data from PubChem BioAssay (Tox21).
# A number with no mark means an inactive call. Records with an inconclusive call do not appear. A call without a number means that no potency is given here. The source made the active and inactive calls. Unless noted, calls follow the shape of the dose curve; as a rule, active = well fitted curve in the direction sought with a large enough effect in the repeat runs; inconclusive = weak or mixed curves; inactive = no such curve, though single readings can be large; an effect the other way counts as inactive or inconclusive.
# Legend:
# [1] = biological target: Thyrotropin receptor (Homo sapiens) (UniProt P16473); experiment: qHTS assay to identify small molecule agonists of the thyroid stimulating hormone receptor (TSHR) signaling pathway (AID 1224843; calls by dose curve; also: nearly all actives have a fitted effect of over 45% in size)
# Outline: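 TSHR-expressing HEK293 cells (800 per well) were exposed to compounds for 30 min at room temperature. cAMP was then detected by HTRF competition with cAMP-d2 and anti-cAMP cryptate, read after 1 h at room temperature. Fifteen concentrations, triplicate.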
# [2] = qHTS assay to identify small molecule agonists of the hypoxia (HIF-1) signaling pathway - cell viability counter screen (AID 1224844; calls by dose curve; also: nearly all actives have a fitted effect of over 50% in size)
# Outline: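 ME-180 HRE-bla cells, 2,000/well, 0.5% dialyzed FBS; 5 hr settle, 17 hr compound at 37C/5% CO2; CCF4-AM reporter read first, then CellTiter-Glo luminescence after 30 min RT.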
# [3] = qHTS assay to identify small molecule agonists of H2AX (AID 1224845; active = well fitted activation curve with a large enough effect in the signal ratio in the repeat runs, not every such curve was filed as active; the % refers to the signal ratio)
# Outline: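 Wild-type CHO-K1 cells plated overnight, then exposed 3 hr at 37C to compounds at 15 concentrations (0.76% DMSO). Lysed, then HTRF anti-pH2AX(S139)-cryptate/anti-H2AX-d2 detection after 24 hr at room temperature; emissions 665 and 620 nm.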
# [4] = qHTS assay to identify small molecule agonists of the hypoxia (HIF-1) signaling pathway (AID 1224846; active = well fitted activation curve with a large enough effect in the signal ratio in the repeat runs, not every such curve was filed as active; the % refers to the signal ratio)
# Outline: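 Cell line: CellSensor HRE-bla ME-180; 2,000 cells/well; 0.5% dialyzed FBS; 5 h preincubation; DMSO compound pin transfer; 17 h, 37C, 5% CO2; CCF4-AM added; bla FRET signal scored for activation.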
# [5] = qHTS assay to identify small molecule agonists of H2AX - cell viability counter screen (AID 1224847; calls by dose curve; also: top concentration of the series differs between compounds; nearly all actives have a fitted effect of over 30% in size)
# Outline: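 Wild-type CHO-K1 cells (10% FBS medium) were plated overnight at 37C, exposed to compounds at 15 concentrations for 3 hr at 37C (0.76% DMSO final), and viability was read as CellTiter-Glo luminescence after 30 min at room temperature.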
# [6] = qHTS assay to identify small molecule antagonists of the estrogen related receptor (ERR) signaling pathway from Tox21 library (AID 1224848); also: nearly all actives have a fitted effect of over 50% in size
# Outline: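 Cells: ERR line, 2,000/well; 6 h preincubation 37 C/5% CO2. Cpd in DMSO via pin tool; 18 h, 37 C. ONE-Glo, 30 min RT, luminescence.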
# [7] = qHTS assay to identify small molecule agonists of the estrogen related receptor (ERR) signaling pathway from Tox21 library (AID 1224849; calls by dose curve; also: nearly all actives have a fitted effect of over 15% in size); settings: ERR reporter cell line, ONE-Glo luciferase, 18 h; at 92.4 µM (top of the series) unless noted
# Outline: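 ERR cells, 6 h pre-incubation 37 C/5% CO2; cpd in DMSO pinned; 18 h 37 C; ONE-Glo added, 30 min RT; luminescence read. Agonist mode, qHTS.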
# [8] = qHTS RealTime-Glo MT Cell Viability Assay in HepG2 cells - 24 hour (AID 1224867); also: nearly all actives have a fitted effect of over 50% in size
# Outline: (§1)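 Cell number in HepG2 cultures estimated from NanoLuc luminescence generated by metabolic reduction of a prosubstrate by living cells. The homogeneous, nonlytic format allowed repeated reads at 0, 8, 16, 24, 32 and 40 h of compound exposure.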
# [9] = qHTS RealTime-Glo MT Cell Viability Assay in HEK293 cells - 32 hour (AID 1224868); also: nearly all actives have a fitted effect of over 50% in size; also: potency is read from the fitted curve at half-maximal effect
# Outline: (§2)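 Homogeneous bioluminescent viability format in HEK293 cells (600 cells/well). Following 5 h at 37 C/5% CO2, 23 nL compound was pintooled; the signal was measured repeatedly during 40 h incubation.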
# [10] = A CellTox Green Cytotoxicity Assay to monitor cytotoxicity in HEK293 cells - 0 hour (AID 1224869); also: nearly all actives have a fitted effect of over 50% in size
# Outline: (§3)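 Nonlytic real-time cytotoxicity: HEK293 + CellTox Green reagent plated, 5 h preincubation, pintool compound addition (23 nL in DMSO), 37 C for 40 h, fluorescence measured at successive time points.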
# [11] = qHTS RealTime-Glo MT Cell Viability Assay in HepG2 cells - 40 hour (AID 1224870); also: nearly all actives have a fitted effect of over 50% in size
# Outline: (§4)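 HepG2 cells mixed with RealTime-Glo MT reagents (NanoLuc plus cell-permeant prosubstrate) were seeded at 600 cells/well, incubated 5 h at 37 C/5% CO2, then pinned with compounds in DMSO; nonlytic luminescence tracked viability during 40 h treatment.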
# [12] = A CellTox Green Cytotoxicity Assay to monitor cytotoxicity in HEK293 cells - 40 hour (AID 1224871); also: nearly all actives have a fitted effect of over 45% in size
# Outline: as §3
# [13] = qHTS RealTime-Glo MT Cell Viability Assay in HEK293 cells - 16 hour (AID 1224872); also: nearly all actives have a fitted effect of over 50% in size; also: potency is read from the fitted curve at half-maximal effect
# Outline: as §2
# [14] = qHTS RealTime-Glo MT Cell Viability Assay in HepG2 cells - 8 hour (AID 1224873); also: nearly all actives have a fitted effect of over 55% in size
# Outline: as §4
# [15] = qHTS RealTime-Glo MT Cell Viability Assay in HEK293 cells - 40 hour (AID 1224874); settings: RealTime-Glo luminescence; max response: hits give low values; also: nearly all actives have a fitted effect of over 50% in size; also: potency is read from the fitted curve at half-maximal effect
# Outline: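 Cells were seeded together with NanoLuc luciferase and a prosubstrate that viable cells reduce to a luciferase substrate. After a 5 h incubation at 37 C/5% CO2, compounds were added and luminescence was measured repeatedly during 40 h of treatment.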
# [16] = A CellTox Green Cytotoxicity Assay to monitor cytotoxicity in HEK293 cells - 24 hour (AID 1224875); also: nearly all actives have a fitted effect of over 45% in size
# Outline: as §3
# [17] = A CellTox Green Cytotoxicity Assay to monitor cytotoxicity in HepG2 cells - 16 hour (AID 1224876); also: nearly all actives have a fitted effect of over 45% in size
# Outline: (§5)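 Read-out is fluorescence of a cyanine dye excluded from live cells that stains DNA of dead HepG2 cells, with signal proportional to cytotoxicity. Plates were read at 0, 8, 16, 24, 32 and 40 h after compound addition.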
# [18] = qHTS RealTime-Glo MT Cell Viability Assay in HepG2 cells - 32 hour (AID 1224877); also: nearly all actives have a fitted effect of over 55% in size
# Outline: as §1
# [19] = A CellTox Green Cytotoxicity Assay to monitor cytotoxicity in HepG2 cells - 24 hour (AID 1224878); also: nearly all actives have a fitted effect of over 45% in size
# Outline: as §5
# [20] = A CellTox Green Cytotoxicity Assay to monitor cytotoxicity in HepG2 cells - 40 hour (AID 1224879); also: nearly all actives have a fitted effect of over 40% in size
# Outline: as §5
# Sequence of Thyrotropin receptor (Homo sapiens) (P16473 whole entry, looked up): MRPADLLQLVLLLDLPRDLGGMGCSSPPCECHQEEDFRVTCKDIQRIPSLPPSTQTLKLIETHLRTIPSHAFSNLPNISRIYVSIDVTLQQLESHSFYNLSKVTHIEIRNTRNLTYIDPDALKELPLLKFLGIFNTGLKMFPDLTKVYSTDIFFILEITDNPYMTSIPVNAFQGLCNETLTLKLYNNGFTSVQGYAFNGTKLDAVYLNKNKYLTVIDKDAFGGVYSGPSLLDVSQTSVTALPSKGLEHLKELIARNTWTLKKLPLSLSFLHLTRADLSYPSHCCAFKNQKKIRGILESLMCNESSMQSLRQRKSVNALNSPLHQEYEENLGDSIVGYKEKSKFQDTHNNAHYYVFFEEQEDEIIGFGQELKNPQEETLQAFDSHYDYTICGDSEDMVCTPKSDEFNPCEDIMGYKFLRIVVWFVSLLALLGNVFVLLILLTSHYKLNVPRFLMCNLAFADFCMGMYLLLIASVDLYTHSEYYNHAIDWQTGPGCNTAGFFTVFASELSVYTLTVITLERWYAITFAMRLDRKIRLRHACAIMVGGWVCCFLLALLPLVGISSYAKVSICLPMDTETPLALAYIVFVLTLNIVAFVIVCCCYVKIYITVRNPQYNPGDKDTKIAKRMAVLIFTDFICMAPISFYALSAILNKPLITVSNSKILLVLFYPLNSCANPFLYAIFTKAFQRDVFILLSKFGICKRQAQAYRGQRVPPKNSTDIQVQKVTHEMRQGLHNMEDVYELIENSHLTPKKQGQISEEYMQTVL
smiles,measurement,setting,value
CC(C)OC(C)C,Potency,[1],inactive
same,Potency,[2],inactive
same,Potency,[3],inactive
same,outcome,[4],inactive
same,Potency,[5],inactive
same,Potency,[6],inactive
same,"activity change, positive = activation",[7],-8.47%
same,Potency,[8],inactive
same,Potency,[9],inactive
same,Potency,[10],inactive
same,Potency,[11],inactive
same,Potency,[12],inactive
same,Potency,[13],inactive
same,outcome,[14],inactive
same,max response,[15],20.1%
same,Potency,[16],inactive
same,Potency,[17],inactive
same,Potency,[18],inactive
same,Potency,[19],inactive
same,Potency,[20],inactive
CCN1CC(CCN2CCOCC2)C(c2ccccc2)(c2ccccc2)C1=O (configuration not stated),Potency,[1],inactive
same,Potency,[2],inactive
same,Potency,[3],inactive
same,outcome,[4],inactive
same,Potency,[5],inactive
same,Potency,[6],inactive
same,"activity change, positive = activation",[7],-6.21% [at 42.5 µM]
same,Potency,[8],inactive
same,Potency,[9],inactive
same,Potency,[10],inactive
same,Potency,[11],inactive
same,Potency,[12],inactive
same,Potency,[13],inactive
same,outcome,[14],inactive
same,max response,[15],20.2%
same,Potency,[16],inactive
same,Potency,[17],inactive
same,Potency,[18],inactive
same,Potency,[19],inactive
same,Potency,[20],inactive
CCCCCCCCCC#N,Potency,[1],inactive
same,Potency,[2],inactive
same,Potency,[3],inactive
same,outcome,[4],inactive
same,Potency,[5],inactive
same,Potency,[6],inactive
same,"activity change, positive = activation",[7],-15.2%
same,Potency,[8],inactive
same,Potency,[9],inactive
same,Potency,[12],inactive
same,Potency,[13],inactive
same,outcome,[14],inactive
same,max response,[15],0.388%
same,Potency,[16],inactive
same,Potency,[17],inactive
same,Potency,[18],inactive
same,Potency,[19],inactive
same,Potency,[20],inactive
CCc1cc2cc(OC)c(OC)cc2c(Cc2ccccc2)n1,Potency,[1],inactive
same,Potency,[2],inactive
same,Potency,[3],inactive
same,outcome,[4],inactive
same,Potency,[5],inactive
same,Potency,[6],inactive
same,"activity change, positive = activation",[7],-12.2% [at 42.5 µM]
same,Potency,[8],inactive
same,Potency,[9],16.9 µM (active)
same,Potency,[10],inactive
same,Potency,[12],inactive
same,Potency,[13],16.9 µM (active)
same,outcome,[14],inactive
same,Potency,[15],16.9 µM (active)
same,Potency,[16],inactive
same,Potency,[18],inactive
Cc1ccc(C)c(N)c1,Potency,[1],inactive
same,Potency,[2],inactive
same,Potency,[3],inactive
same,outcome,[4],inactive
same,Potency,[5],inactive
same,Potency,[6],inactive
same,"activity change, positive = activation",[7],2.8%
same,Potency,[8],inactive
same,Potency,[9],inactive
same,Potency,[11],inactive
same,Potency,[12],inactive
same,Potency,[13],inactive
same,outcome,[14],inactive
same,max response,[15],4.84%
same,Potency,[16],inactive
same,Potency,[17],inactive
same,Potency,[18],inactive
same,Potency,[19],inactive
same,Potency,[20],inactive
Cc1ncc(CO)c(CN)c1O,Potency,[1],inactive
same,Potency,[2],inactive
same,Potency,[3],inactive
same,outcome,[4],inactive
same,Potency,[5],inactive
same,Potency,[6],inactive
same,"activity change, positive = activation",[7],4.27% [at 42.5 µM]
same,Potency,[8],inactive
same,Potency,[9],inactive
same,Potency,[11],inactive
same,Potency,[12],inactive
same,Potency,[13],inactive
same,outcome,[14],inactive
same,max response,[15],4.15%
same,Potency,[16],inactive
same,Potency,[17],inactive
same,Potency,[18],inactive
same,Potency,[20],inactive
COC(=O)/C=C(/C)N,Potency,[1],inactive
same,Potency,[2],inactive
same,Potency,[3],inactive
same,outcome,[4],inactive
same,Potency,[5],inactive
same,Potency,[6],inactive
same,"activity change, positive = activation",[7],7.53% [at 42.5 µM]
same,Potency,[8],inactive
same,Potency,[9],inactive
same,Potency,[10],inactive
same,Potency,[11],inactive
same,Potency,[12],inactive
same,Potency,[13],inactive
same,outcome,[14],inactive
same,max response,[15],5.09%
same,Potency,[16],inactive
same,Potency,[17],inactive
same,Potency,[18],inactive
same,Potency,[19],inactive
same,Potency,[20],inactive
CC(Oc1c(Cl)cccc1Cl)C1=NCCN1 (configuration not stated),Potency,[1],inactive
same,Potency,[2],inactive
same,Potency,[3],inactive
same,outcome,[4],inactive
same,Potency,[5],inactive
same,Potency,[6],inactive
same,"activity change, positive = activation",[7],-3.99% [at 42.5 µM]
same,Potency,[8],inactive
same,Potency,[9],inactive
same,Potency,[10],inactive
same,Potency,[11],inactive
same,Potency,[12],inactive
same,Potency,[13],inactive
same,outcome,[14],inactive
same,max response,[15],-8.42%
same,Potency,[16],inactive
same,Potency,[17],inactive
same,Potency,[18],inactive
same,Potency,[20],inactive
COC(=O)c1ccc(OC)cc1,Potency,[1],inactive
same,Potency,[2],inactive
same,Potency,[3],inactive
same,outcome,[4],inactive
same,Potency,[5],inactive
same,Potency,[6],inactive
same,"activity change, positive = activation",[7],5.85%
same,Potency,[8],inactive
same,Potency,[9],inactive
same,Potency,[11],inactive
same,Potency,[12],inactive
same,Potency,[13],inactive
same,outcome,[14],inactive
same,max response,[15],0.622%
same,Potency,[16],inactive
same,Potency,[17],inactive
same,Potency,[18],inactive
same,Potency,[19],inactive
same,Potency,[20],inactive
CC(C)CCCCCCc1ccc(OCCOCCO)cc1,Potency,[1],inactive
same,Potency,[2],inactive
same,Potency,[3],inactive
same,outcome,[4],inactive
same,Potency,[5],inactive
same,Potency,[6],inactive
same,"activity change, positive = activation",[7],-10.7%
same,Potency,[8],inactive
same,Potency,[9],inactive
same,Potency,[11],inactive
same,Potency,[12],inactive
same,Potency,[13],inactive
same,outcome,[14],inactive
same,max response,[15],2.16%
same,Potency,[16],inactive
same,Potency,[17],inactive
same,Potency,[18],inactive
same,Potency,[19],inactive
same,Potency,[20],inactive
COc1cc(C)ccc1C(C)C,Potency,[1],inactive
same,Potency,[2],inactive
same,Potency,[3],inactive
same,outcome,[4],inactive
same,Potency,[5],inactive
same,Potency,[6],inactive
same,"activity change, positive = activation",[7],-0.104%
same,Potency,[8],inactive
same,Potency,[9],inactive
same,Potency,[10],inactive
same,Potency,[11],inactive
same,Potency,[12],inactive
same,Potency,[13],inactive
same,outcome,[14],inactive
same,max response,[15],3.29%
same,Potency,[16],inactive
same,Potency,[17],inactive
same,Potency,[18],inactive
same,Potency,[20],inactive
CCOC(=O)c1ccccc1O,Potency,[1],inactive
same,Potency,[2],inactive
same,Potency,[3],inactive
same,outcome,[4],inactive
same,Potency,[5],inactive
same,Potency,[6],inactive
same,"activity change, positive = activation",[7],1.87% [at 42.5 µM]
same,Potency,[8],inactive
same,Potency,[9],inactive
same,Potency,[10],inactive
same,Potency,[11],inactive
same,Potency,[12],inactive
same,Potency,[13],inactive
same,outcome,[14],inactive
same,max response,[15],4.34%
same,Potency,[16],inactive
same,Potency,[17],inactive
same,Potency,[18],inactive
same,Potency,[19],inactive
same,Potency,[20],inactive
C=O,Potency,[1],inactive
same,Potency,[2],inactive
same,Potency,[3],inactive
same,outcome,[4],inactive
same,Potency,[5],inactive
same,Potency,[6],inactive
same,"activity change, positive = activation",[7],0.267%
same,Potency,[8],inactive
same,Potency,[9],inactive
same,Potency,[10],inactive
same,Potency,[11],inactive
same,Potency,[12],inactive
same,Potency,[13],inactive
same,outcome,[14],inactive
same,max response,[15],-2.52%
same,Potency,[16],inactive
same,Potency,[17],inactive
same,Potency,[18],inactive
same,Potency,[19],inactive
same,Potency,[20],inactive
